These results are taken from PMC4336329 (PLoS ONE, 2015).

In all, about 310,000 compounds went through this assay and about 14,000 (4.5%) showed an effect of 50% or more. Effects have a minus sign here. The sample as a whole holds a higher share of strong results than the screen did.
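Further: peak tail current of the secondary pulse compared with the same well before compound.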

human ether-à-go-go-related gene (hERG) potassium channel, sequence (Q12809 whole entry, looked up): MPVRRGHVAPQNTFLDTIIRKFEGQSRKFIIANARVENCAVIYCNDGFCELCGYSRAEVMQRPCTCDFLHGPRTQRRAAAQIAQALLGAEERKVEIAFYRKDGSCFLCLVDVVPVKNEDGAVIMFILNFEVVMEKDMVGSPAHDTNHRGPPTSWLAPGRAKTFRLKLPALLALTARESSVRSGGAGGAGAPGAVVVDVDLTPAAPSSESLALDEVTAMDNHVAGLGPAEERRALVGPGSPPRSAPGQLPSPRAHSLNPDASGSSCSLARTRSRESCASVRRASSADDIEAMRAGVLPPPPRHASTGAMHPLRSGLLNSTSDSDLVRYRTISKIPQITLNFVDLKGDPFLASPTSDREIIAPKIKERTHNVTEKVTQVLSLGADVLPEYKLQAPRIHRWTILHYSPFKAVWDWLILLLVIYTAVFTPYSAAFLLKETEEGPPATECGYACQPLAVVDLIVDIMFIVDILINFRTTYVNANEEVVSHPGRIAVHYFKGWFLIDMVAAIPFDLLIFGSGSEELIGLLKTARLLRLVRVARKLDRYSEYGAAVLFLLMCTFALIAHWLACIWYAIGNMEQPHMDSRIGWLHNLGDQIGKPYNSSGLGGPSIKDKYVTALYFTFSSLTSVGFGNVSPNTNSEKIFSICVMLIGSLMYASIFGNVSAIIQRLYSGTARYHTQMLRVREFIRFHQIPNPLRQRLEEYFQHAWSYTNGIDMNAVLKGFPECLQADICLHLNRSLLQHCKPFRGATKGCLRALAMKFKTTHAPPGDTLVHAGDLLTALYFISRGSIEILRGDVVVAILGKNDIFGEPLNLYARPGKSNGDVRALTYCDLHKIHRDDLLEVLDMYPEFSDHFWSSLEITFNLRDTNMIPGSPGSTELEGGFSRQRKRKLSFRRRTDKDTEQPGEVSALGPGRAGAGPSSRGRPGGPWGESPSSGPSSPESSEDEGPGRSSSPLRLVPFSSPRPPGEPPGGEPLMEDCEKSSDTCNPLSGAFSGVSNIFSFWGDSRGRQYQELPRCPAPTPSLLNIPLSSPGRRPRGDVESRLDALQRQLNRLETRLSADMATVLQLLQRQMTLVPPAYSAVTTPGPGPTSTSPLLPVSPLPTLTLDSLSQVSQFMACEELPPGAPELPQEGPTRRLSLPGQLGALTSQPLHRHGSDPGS

This experiment addresses human ether-à-go-go-related gene (hERG) potassium channel (human, UniProt Q12809). The experiment is described as follows: primary screen, population patch clamp on CHO cells stably expressing hERG; higher = less effect of the substance.
On to `Cc1cccc2cc3c(NC(=O)CC(C)C)nn(C)c3nc12`, for which the “hERG current change (%, negative = inhibition) at 10uM” value worked out at 10.2%.

As to `CCOc1ccc(NC(=O)COc2ccc3c(c2)CCC3)cc1OC`, the “hERG current change (%, negative = inhibition) at 10uM” value is recorded as 3.04%. Then `COc1ccc(/C=N/NC(=O)c2cccc([N+](=O)[O-])c2)cc1OC`, with 5.28%; and `COc1ccc(CN2CCCC(CO)(Cc3cccc(Cl)c3)C2)cc1OC` (stereo not drawn), with -63.2%; and `COCCN1CCN(Cc2nc(C3(c4ccc(C)cc4)CCCC3)no2)CC1`, with -9.3%. On to `Cc1ccc2cc3cc(C(=O)NCCCN4CCCC4=O)oc3nc2c1`, for which the “hERG current change (%, negative = inhibition) at 10uM” value was 2.4%. The figure for `COC(=O)C1=C(c2ccc(OC(F)(F)F)cc2)C[C@@H]2CC[C@H]1N2C(=O)N1CCCC1` is -47.9%; for `O=C1Nc2ccc([N+](=O)[O-])cc2OC1CCN1CCN(c2ccccc2)CC1` (stereo not drawn) it is -47.4%.

As to `O=C(Cc1cccs1)N1CCN(c2ccc([N+](=O)[O-])cc2)CC1`, the “hERG current change (%, negative = inhibition) at 10uM” value is listed as -66.1%. Regarding `COc1ccc(C2c3ccc4ccccc4c3Oc3ncn(CCO)c(=N)c32)cc1` (stereo not drawn), the “hERG current change (%, negative = inhibition) at 10uM” value is -74.2%. Then `O=C(C1CC(=O)N(c2ccccc2)C1)N1CCN(c2ccc(F)cc2)CC1` (stereo not drawn), with -56.7%; and `Cn1c(CCNC(=O)c2ccco2)nc2cc([N+](=O)[O-])ccc21`, with -26%; and `O=C(c1ccccc1)N1N=C(c2ccccc2O)CC1c1ccccc1` (stereo not drawn), with 6.88%. In the case of `COc1ccccc1NC(=O)c1ccc2nc(C)c(C)nc2c1`, the “hERG current change (%, negative = inhibition) at 10uM” value is on record as -16.1%. Then `O=C(Nc1ccc(N2CCN(C(=O)c3ccccc3)CC2)cc1)c1ccc(Br)o1`, with -75.9%. Then `O=C(NC(=S)NCc1cccnc1)c1cc2ccccc2o1`, with 8.71%; and `O=C(OCC(O)COc1ccccc1)c1ccc([N+](=O)[O-])cc1` (stereo not drawn), with -7.79%; and `CCN1CCN(c2c(Cl)cccc2NC(=O)c2cc3ccccc3o2)CC1`, with -23.4%. On to `Cc1ccc(Cn2c(SCCN3CCOCC3)nc3c2c(=O)n(C)c(=O)n3C)cc1`, for which the “hERG current change (%, negative = inhibition) at 10uM” value is recorded as -28%. For `CCCCNC(=O)c1cn(CC)c2ccc(S(=O)(=O)N3CCCC3)cc2c1=O`, the “hERG current change (%, negative = inhibition) at 10uM” value is recorded as -38.1%. The figure for `Cc1ccc2nc(N(CCN(C)C)C(=O)/C=C/c3cccs3)sc2c1.Cl` is -40.3%. The figure for `O=P1(O)C=C(c2ccccc2)OC(c2ccccc2)=C1` is 23.9%. In the case of `Cn1nc(C(C)(C)C)cc1NC(=O)Nc1ccc(F)cc1F`, the “hERG current change (%, negative = inhibition) at 10uM” value was determined as 5.93%. Regarding `Cc1nc(NCc2ccco2)c2oc3ccccc3c2n1`, the “hERG current change (%, negative = inhibition) at 10uM” value is -29.8%.

On to `Cc1ccc([N+](=O)[O-])cc1-c1ccc(/C=N/NC(=O)CN2CCOCC2)o1`, for which the “hERG current change (%, negative = inhibition) at 10uM” value was -38.9%. The figure for `Cc1nn(-c2ccccc2)c(C)c1NC(=O)COC(=O)C1CC(=O)N(CCc2ccccc2)C1` (stereo not drawn) is 9.52%; for `CC(C)CC(=O)N1CCN(Cc2ccc3c(c2)OCO3)CC1` it is 0.479%; for `Cc1ccc2occ(/C=N/NC(=O)[C@@H](N)Cc3ccccc3)c(=O)c2c1.Cl` it is -22.5%.

For `COc1cc(NC(=O)NNC(=O)c2cc3occc3n2C)cc(OC)c1OC`, the “hERG current change (%, negative = inhibition) at 10uM” value is listed as 26.1%. With `CC1CCCCC1NC(=O)c1cc2c(=O)n3ccccc3nc2n1C` (stereo not drawn), the “hERG current change (%, negative = inhibition) at 10uM” value was 4.32%. The figure for `Cc1cnc(C)c(N2CCN(C(=O)C3CCC(=O)N(CCc4cccc(F)c4)C3)CC2)n1` (stereo not drawn) is -53.9%; for `Cc1c(N/C(=N/S(=O)(=O)c2ccccc2)c2ccc(Cl)cc2)c(=O)n(-c2ccccc2)n1C` it is -30.7%; for `CCn1cc(C(=O)N2CCCC2)c(=O)c2cc(S(=O)(=O)N3CCC(C)CC3)ccc21` it is 6.02%.

On to `COc1ccc(NC(=O)CCCn2c(=O)c3sccc3n(Cc3cccc(C)c3)c2=O)cc1`, for which the “hERG current change (%, negative = inhibition) at 10uM” value is reported as 12.7%. On to `CCN1CCN(Cc2nc3ccc([N+](=O)[O-])cc3c(=O)n2-c2ccccc2F)CC1`, for which the “hERG current change (%, negative = inhibition) at 10uM” value stood at 17.9%. On to `COc1ccc(C(C(=O)NC2CCCCC2)N(Cc2cccnc2)C(=O)c2snc(C(N)=O)c2N)cc1` (stereo not drawn), for which the “hERG current change (%, negative = inhibition) at 10uM” value turned out to be -11.8%. For the compound `CCCN(CC1CC1)C(=O)COC(=O)c1oc2c(F)cccc2c1C`, the “hERG current change (%, negative = inhibition) at 10uM” value is -52.8%. The figure for `COc1cccc(C(=O)C2CCCN(C(=O)c3ccccn3)C2)c1` (stereo not drawn) is 3.77%. `O=C(CN1C(=O)c2ccccc2C1=O)NCc1ccncc1`: the “hERG current change (%, negative = inhibition) at 10uM” value is on record as -33.1%. With `O=C(NCc1ccc(Cl)cc1)C1CCN(S(=O)(=O)c2ccccc2)CC1`, the “hERG current change (%, negative = inhibition) at 10uM” value is 13%. Then `COC(=O)COc1ccc2occ(C(C)=O)c2c1`, with -3.74%; and `Cc1cc(Nc2nnnn2-c2ccccc2)n(-c2ccccc2)n1`, with -21.8%.
